Source: PubChem BioAssay
Compounds with a hit are over-represented: about 2.3% of the library has one in this group of screens.
CHRM1 antagonist: human M1 muscarinic receptor antagonists, primary screen, CHO-K1 cells, Fluo-8 calcium fluorescence, 1536-well | inhibition, % at 3 µM | Muscarinic acetylcholine receptor M1 (Homo sapiens), P11229 | 1.3% of 360,000 active | CHO-K1 hM1, ACh EC80 antagonist;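 active = percent inhibition above its own plate's cutoff, namely the mean of that plate's compound wells plus 3 SD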;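 note: peak over basal fluorescence ratio during 140 s after agonist addition; 0% = ACh EC80 plus DMSO and 100% = DMSO alone without agonist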
Target sequence (P11229 whole entry, looked up): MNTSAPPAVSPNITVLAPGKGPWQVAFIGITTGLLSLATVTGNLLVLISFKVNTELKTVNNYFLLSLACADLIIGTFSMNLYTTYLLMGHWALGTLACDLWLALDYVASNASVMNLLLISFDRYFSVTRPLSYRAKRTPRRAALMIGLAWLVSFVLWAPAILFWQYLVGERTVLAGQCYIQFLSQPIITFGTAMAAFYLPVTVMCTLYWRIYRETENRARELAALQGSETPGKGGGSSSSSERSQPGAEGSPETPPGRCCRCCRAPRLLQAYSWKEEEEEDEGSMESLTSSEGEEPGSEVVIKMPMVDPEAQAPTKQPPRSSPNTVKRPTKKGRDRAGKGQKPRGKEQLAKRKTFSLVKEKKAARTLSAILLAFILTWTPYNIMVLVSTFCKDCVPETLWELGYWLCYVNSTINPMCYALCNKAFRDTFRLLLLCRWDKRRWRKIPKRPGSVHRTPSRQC
CHRM1 agonist: human M1 muscarinic receptor agonists, primary screen, Fluo-8 calcium fluorescence, CHO-K1 cells, HTS; activation, % at 3 µM; CHO-K1 hM1, agonist mode; 0% DMSO, 100% acetylcholine EC100; AID 588814, 2011; Muscarinic acetylcholine receptor M1 (Homo sapiens), P11229; 0.33% of 360,000 active;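 active = activation above the run's mean compound activation plus 3 SD, cut at about 16% in these data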;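 note: peak over basal fluorescence ratio within a 140 s kinetic read after compound addition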
M1 PAM parental: nonselective calcium activators in parental CHO-K1 cells, primary screen, counter-screen for M1 PAM project, cell-based, Fluo-8 calcium fluorescence, full deck, 1536-well; ATP EC20; 0% at ATP EC20, 100% at ATP max; activation, % at 3 µM; 0.02% of 360,000 active;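 active = activation above the run cutoff, the mean activation of all test compounds plus 3 SD, cut at about 40% in these data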;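 note: peak over basal fluorescence ratio in a 140 s read after ATP addition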
CHRM1 PAM: human M1 muscarinic receptor positive allosteric modulators, primary screen, CHO-K1 cells, Fluo-8 calcium fluorescence, 1536-well | Muscarinic acetylcholine receptor M1 (Homo sapiens), P11229 | CHO-K1 hM1, ACh EC20; 0% = ACh EC20, 100% = maximal ACh | activation, % at 3 µM | 0.088% of 360,000 active; in the data active = activation above about 19%, passing the limit was not always enough
CHO-K1 Ca ag: counter-screen for M1 agonists: effect in parental CHO-K1 cells. Fluo-8 calcium fluorescence; scaled to maximal ATP response, vehicle zero. activation, % at 3 µM. 0.48% of 360,000 active. AID 602248, 2012; in the data active = activation above about 15%;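 note: untransfected CHO-K1 host cells lacking M1 receptor as counterscreen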
CHO-K1 Ca antag: M1 antagonist counterscreen hit in parental CHO-K1 cells | AID 602250 | inhibition, % at 3 µM | 0.6% of 360,000 active | ATP-induced calcium, Fluo-8 fluorescence;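 active = inhibition above a per-plate cutoff, the plate's mean sample inhibition plus 3 SD, cut at about 24% in these data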;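 note: 0% = DMSO plus EC80 ATP and 100% = DMSO alone without ATP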
* hit, by the source's call; . = not tested or not shown.

SMILES	CHRM1 antagonist	CHRM1 agonist	M1 PAM parental	CHRM1 PAM	CHO-K1 Ca ag	CHO-K1 Ca antag
COC(=O)CCCn1cc(CN(C)C2CN(Cc3cn(CCCC(=O)OC)nn3)S(=O)(=O)C2)nn1 (stereo not given)	.	.	5	.	0	-6
CCOC(=O)CN(C(=O)CNC(=O)c1ccco1)C(C(=O)NC1CCCCC1)c1cccs1 (stereo not given)	-1	-1	16	2	3	-13
Cn1c(=O)c(N)c2c3c(c(Br)ccc31)C(=O)c1ccccc1-2	13	16*	14	-2	32*	1
Cc1cc(-c2ccc(C)c(S(=O)(=O)NCC3CCN(Cc4cccc(F)c4)CC3)c2)on1	20	-2	-8	-15	8	1
CCOc1ccc(C(=O)NC2CC3CCCC(C2)N3CC(C)C)cc1 (stereo not given)	40*	-6	-15	-14	0	0
N#C/C(=C\c1cn(-c2ccccc2)nc1-c1cc2ccccc2o1)c1nc2ccccc2[nH]1	7	-4	-2	-1	0	4
O=C(C1CC(c2ccc(F)cc2)=NO1)N1CCN(c2ccccc2)CC1 (stereo not given)	47*	-3	-7	-9	0	12
COc1ccc(-c2sc(C(=O)c3ccc(Cl)cc3Cl)cc2CC(=O)O)cc1	3	-7	0	-1	5	1
CCOC(OCC)c1cn(Cc2ccc(C(=O)c3ccccc3)cc2)nn1	0	-1	4	-4	4	6
FC(F)(F)c1cccc(-c2nc3nc(Cl)c(Cl)nc3[nH]2)c1	33	5	-17	-11	18*	6
O=C(O)CSc1ccc2ccccc2n1	12	-2	7	-13	0	-6
S=c1nc(-c2ccccc2)c(-c2ccccc2)n[nH]1	-20	-5	3	12	1	-17
C#CCN1C(C)=CC(=O)[C@@H](O)[C@H]1c1ccccc1Br	-9	-4	15	7	0	-10
CC(C)[C@@H]1CN=C(N)N1C[C@@H]1CCCN1C[C@H](C)N1C[C@@H](Cc2ccccc2)N(CCc2ccc(Cl)c(Cl)c2)C1=N	46*	-11	19	-29	1	-10
COc1cc(C(=O)N(Cc2ccccc2)c2cccc(C)c2)ccc1OCC(=O)N1CCOCC1	-17	-7	-4	9	0	3
CCCCCOc1ccc(C(=O)CCC(=O)N2CCCC2)cc1	22*	-11	3	-19	9	-12
O=C(Nc1ccncc1)c1ccc2c(c1)C(=O)N(C1CCCCC1)C2=O	35*	6	12	-15	9	17
Cc1cc(C)c(S(=O)(=O)N2CCN(C(=O)C3COc4ccccc4O3)CC2)c(C)c1 (stereo not given)	15	-5	-10	-11	0	-6
CN(C)CC/C=C1/c2cc(F)ccc2Sc2ccc(Cl)cc21	99*	-7	15	-27	3	-2
CCN(CC)c1ccc(-c2nc3cnccc3n2C)cc1	39*	-6	5	-20	0	-2
COc1cccc(OCc2cc(C(=O)N3CCC(c4ccncc4)CC3)no2)c1	23	0	-11	-10	12	19
CCOC(=O)N1CCC(N(CCN(C)C)C(=S)Nc2ccc(F)c(Cl)c2)CC1	2	-10	-12	-1	0	27*
OC1(c2cccc(C(F)(F)F)c2)CCN(c2ncnc3c2[nH]c2ccc(F)cc23)CC1	36*	-1	-2	-12	5	22
COc1ccccc1CN1CCC(CNS(=O)(=O)c2cc(-c3onc(C)c3C)ccc2OC)CC1	102*	-13	-7	-42	1	11
Cc1ccc(F)cc1CNC(=O)c1cc(COc2ccc3ncccc3c2)on1	39*	1	-1	-26	14	17
SMILES	CHRM1 antagonist	CHRM1 agonist	M1 PAM parental	CHRM1 PAM	CHO-K1 Ca ag	CHO-K1 Ca antag
CCCC(O)(CCN1CCCCC1)c1ccc(OCC)cc1 (stereo not given)	16	-12	-5	-16	1	5
COc1ccc(C(=O)NCc2cccs2)cc1S(=O)(=O)N1CCOCC1	-4	-4	-1	6	1	-6
CCCCNC(=S)Nc1ccc([N+](=O)[O-])cc1	27*	1	-16	-16	13	34*
CC(=O)Cn1c(N2CCC(Cc3ccccc3)CC2)nc2c1c(=O)[nH]c(=O)n2C	-48	-1	23	22*	0	-17
CN(C(=O)COC(=O)c1n[nH]c2ccccc12)C1CCS(=O)(=O)C1 (stereo not given)	-8	-5	10	1	0	-12
CCO[C@@H]1OC(C(=O)NCc2ccccc2)=C[C@H](c2ccc3c(c2)OCO3)[C@H]1CCCO	10	-10	-9	-8	0	6
CC/C(CC(C)(C)c1ccccc1)=N\O	-4	-3	22	7	0	-15
CN(CC(=O)Nc1ccccc1F)CC(=O)Nc1ccc(F)c(F)c1F	-3	-6	6	2	2	1
COc1ccc(/C=C/C(=O)OCC(=O)Nc2cc(C(N)=O)cc(C(N)=O)c2)cc1	-8	-7	-15	11	11	25*
O=C(NCc1ccc(F)cc1)c1cccc2c1C(=O)c1ccc(N3CCC(N4CCCCC4)CC3)cc1S2(=O)=O	40*	-8	-3	-25	3	10
COc1cccc2cc(C(=O)C3=C(O)C(=O)N(CCN4CCOCC4)C3c3cccc(Cl)c3)oc12 (stereo not given)	-11	5	8	18	-1	27*
CC(=O)N1c2ccc(S(=O)(=O)N3CCC(C(=O)N4CCN(c5cc(Cl)ccc5C)CC4)CC3)cc2CC1C (stereo not given)	48*	2	-18	-16	12	26*
C=CCn1c(SCCN2CCCCC2)nc2c1c(=O)[nH]c(=O)n2C	28*	-12	-4	-20	0	20
CC1(C(=O)OCC(=O)NCc2ccc(Cl)cc2)CC1(Cl)Cl (stereo not given)	-15	-2	16	5	0	-10
CCc1ccc(CNC(=O)C2CCCN(c3nnc(C)c4c(C)n(-c5ccccc5)nc34)C2)cc1 (stereo not given)	49*	-13	33	-40	-1	-22
OC(CCCN1CCCCC1)(c1ccccc1)c1ccc(C(F)(F)F)cc1 (stereo not given)	82*	-3	-5	-30	1	4
